Among all 52,000 compounds or so, about 4,300 (8.3%) were called active. Cut-off read from the data, not from the text of the source: active = survival mostly below about 52% (no sharp cut-off); inactive = mostly above about 56%. The list comes from a sample in which actives are over-represented; it also holds similar structures and randomly drawn compounds.

The assay deals with DeltatarO mutant. As to the kind of experiment: growth inhibition of S. aureus wild type versus tarO mutant, primary screen, teichoic acid synthesis inhibitors, RN4220, OD600 (AID 463173). To be noted: OD600, 18 h, active compounds read low, screened at 18.75 µg/mL (by protocol).
As to `CCCNC(=O)c1ccc2c(c1)sc1nc(-c3ccc(C)cc3)cn12`, the survival is 89% (inactive).

In the case of `Cc1ccc(S(=O)(=O)C(CNC(=O)C(=O)NCCc2ccccc2)c2cccs2)cc1` (stereo unspecified), the survival is 107% (inactive).

`COc1ccc(CCNC(=O)CCc2c(C)nc3cc(-c4ccccc4OC)nn3c2C)c(OC)c1`: the survival was 54% (active).

On to `O=C(COc1ccccc1F)Nc1c(C(=O)Nc2cccc(F)c2)oc2ccccc12`, for which the survival was 75% (inactive).

With `COCCNC(=O)C1CC(=O)N(c2ccc(C)cc2)C1` (stereo unspecified), the survival is 82% (inactive).

Take `CCOc1ccccc1NC(=O)Cn1ccn(-c2ccccc2)c(=O)c1=O`: the survival is 49% (inactive).

Turning to `C=CCNC(=O)c1cc2sccc2n1Cc1ccccc1`, the survival was 85% (inactive).

With `NC(=O)c1ccccc1NC(=O)Cn1nc(Cc2cccnc2)c2ccccc2c1=O`, the survival is 71% (inactive).

As to `Cc1ccc(C)c(N2CCN(S(=O)(=O)c3ccc4[nH]c5c(c4c3)CCCC5)CC2)c1`, the survival is -2% (active).

In the case of `Cc1nn(CC(=O)Nc2ccccc2F)c(=O)c2c(C)n(-c3ccc(Cl)cc3)nc12`, the survival was 102% (inactive).

With `O=C(CSc1nnc(-c2ccccc2)o1)Nc1ccccc1`, the survival was 82% (inactive).

Turning to `COc1ccc2nc(NS(=O)(=O)c3ccc(C)cc3)c(Nc3cc(Cl)ccc3OC)nc2c1`, the survival is 22% (active).

Take `CCOC(=O)c1cc(-c2ccccc2)n(-c2cccc(C(=O)Nc3ccc(OCC)cc3)c2)c1C`: the survival was 37% (active).

Regarding `CCCCNc1nc2c(c(=O)n(Cc3ccc(Cl)cc3)c(=O)n2C)n1C`, the survival is 56% (inactive).

Turning to `Cc1cc(C)c2oc(C(=O)Nc3ccc(S(=O)(=O)N4CCCCC4)cc3)cc(=O)c2c1`, the survival is 45% (active).

In the case of `CCc1ccc(-c2nc3cc(NC(=O)c4ccc(C)c(C)c4)ccc3o2)cc1`, the survival was 151% (inactive).

As to `CCOC(=O)C1CCN(C(=O)c2ccccc2N(C)S(C)(=O)=O)CC1`, the survival is 107% (inactive).

As to `CCC(C(=O)Nc1cccc(-c2nc3cccnc3s2)c1C)c1ccccc1` (stereo unspecified), the survival is 92% (inactive).

With `CSc1ccc(CCNC(=O)Cn2ncc3c(=O)oc4ccc(C)cc4c32)cc1`, the survival is 89% (inactive).

`Cc1ccc(NC(=O)Cc2ccc(-n3c(C)nc4cccnc43)cc2)c(Cl)c1`: the survival is 107% (inactive).

As for `Cc1cc(-c2ccc(C)c(S(=O)(=O)N(C)c3ccc(C)c(C)c3)c2)on1`, the survival was 86% (inactive).

With `O=C(CCn1cnc2onc(-c3ccc(F)cc3)c2c1=O)Nc1cccc(C(F)(F)F)c1`, the survival was 96% (inactive).

Take `Cc1ccc(-n2ncc3c(NC4CCCCC4)ncnc32)cc1`: the survival was 88% (inactive).

Consider `COc1ccc(N2CCN(S(=O)(=O)c3c(C)nc4sc(C)cn4c3=O)CC2)cc1`, for which the survival was 92% (inactive).

As for `N=c1n(CC(N)=O)c2ccccc2n1Cc1ccccc1Cl`, the survival was 99% (inactive).

As to `O=C(Nc1cccc(C(F)(F)F)c1)c1cccc(C(=O)Nc2cccc(C(F)(F)F)c2)c1`, the survival was 84% (inactive).

On to `Cc1ccc2c(c1)-c1onc(C(=O)N(C)c3cccc(C(F)(F)F)c3)c1CO2`, for which the survival was 108% (inactive).

As for `CCOc1ccc(CCNC(=O)c2c(C)oc3ncn(CC(C)C)c(=O)c23)cc1`, the survival was 72% (inactive).

As for `COCCCNC(=O)CCCn1c(=O)c2ccccc2n(CC(=O)Nc2ccc(C)cc2Cl)c1=O`, the survival is 96% (inactive).

Take `CCc1ccc(-c2nn(CC(=O)NC3CCCCC3)c3c2cnc2ccc(F)cc23)cc1`: the survival is 72% (inactive).

On to `Cc1ccc(CNc2nc(-c3ccco3)nn2C(=O)c2ccccc2[N+](=O)[O-])cc1`, for which the survival was 111% (inactive).

Take `CCCCC(=O)Nc1cc(-c2cn3cccnc3n2)ccc1C`: the survival was 102% (inactive).

Consider `COc1ccccc1NC(=O)C1=C(C)Nc2nc3ccccc3n2C1c1ccccc1Cl` (stereo unspecified), for which the survival is 62% (inactive).

As to `Cc1n[nH]c(C)c1S(=O)(=O)N(CC(=O)NCc1ccccc1Cl)c1ccc(C(C)C)cc1`, the survival is 52% (inactive).

On to `COc1cccc(CNC(=O)CSc2c3c(nc4ccc(Cl)cc24)CCCC3)c1OC`, for which the survival was 62% (inactive).

Take `CCOc1ccc(CCNC(=O)c2cn(C)c3ccc(S(=O)(=O)N4CCCCC4)cc3c2=O)cc1OCC`: the survival is 101% (inactive).

`CCOC(=O)c1cnc2ccc(Cl)cc2c1Nc1ccc(OCC)cc1`: the survival was -5% (active).

Consider `Cc1ccc(N(C)S(=O)(=O)c2ccc3c(c2)C(C)(C)C(=O)N3C)cc1C`, for which the survival was 80% (inactive).

For `Cc1ccc2[nH]c3c(=O)n(CC(=O)N(CCN(C)C)Cc4ccccc4)ncc3c2c1`, the survival was 97% (inactive).

As for `Cc1nn(C)c2c1c(C(F)(F)F)cc(=O)n2CC(=O)NCc1ccc(OC(C)C)cc1`, the survival was 90% (inactive).

With `COc1ccccc1NC(=O)C1=C(C)Nc2nnnn2C1c1cc(Br)c(O)c(OC)c1` (stereo unspecified), the survival is 55% (active).

Consider `COc1cccc(NC(=O)Cn2c(=O)oc3cc(S(=O)(=O)N4CCCCC4)ccc32)c1`, for which the survival was 112% (inactive).

Turning to `CC1=C(C(=O)Nc2ccccc2)C(c2ccc(C)o2)NC(=S)N1` (stereo unspecified), the survival is 61% (active).

For the compound `CCCC12CN3CC(C)(CN(C1)C3c1ccc(OCc3ccccc3)cc1)C2=O` (stereo unspecified), the survival is 80% (inactive).

Take `CCc1noc(-c2ccc(N(C)Cc3ccc(OC)cc3)c([N+](=O)[O-])c2)n1`: the survival is 75% (inactive).

Take `Cc1nn(C)c2c1c(-c1ccccc1)cc(=O)n2CC(=O)NC(C)(C)C`: the survival was 113% (inactive).

On to `CCOC(=O)c1c(C)[nH]c(C)c1S(=O)(=O)N1CCC(C(=O)N2CCN(c3ccccc3)CC2)CC1`, for which the survival was 90% (inactive).

Take `CN(Cc1ccco1)S(=O)(=O)c1nnc(NC(=O)c2ccccc2Cl)s1`: the survival is 76% (inactive).

In the case of `CCC1Oc2ccc(C)cc2N(CC(=O)NCc2ccc(OC)cc2)C1=O` (stereo unspecified), the survival was 39% (active).

Take `COc1ccc(-c2nc3ccccc3n3c(-c4ccc(OC)cc4)c4c(=O)n(C)c(=O)n(C)c4c23)cc1`: the survival is 84% (inactive).

Consider `Cc1cc(C)c2oc(C(=O)Nc3nc4ccc(Cl)cc4s3)cc(=O)c2c1`, for which the survival is 61% (inactive).

Regarding `O=C(Cn1c(=O)n(-c2ccccc2)c(=O)c2ccc(C(=O)NCc3ccc4c(c3)OCO4)cc21)Nc1ccc(Br)cc1`, the survival was 79% (inactive).

Regarding `O=C(Nc1c(C(=O)N2CCN(c3ccccc3)CC2)oc2ccccc12)c1ccco1`, the survival is 37% (active).

As to `CCN(C(=O)c1ccc2c(c1)N(Cc1cccc(Cl)c1)C(=O)c1ccccc1S2=O)c1ccccc1` (stereo unspecified), the survival was 32% (active).

Consider `Cn1c(=O)c2c(c3ccccc31)OC(=O)CC2c1cccc(F)c1` (stereo unspecified), for which the survival is 59% (inactive).

In the case of `Cc1cc(NC(=O)c2ccc(Br)o2)cc(-c2nc3ccccc3o2)c1O`, the survival was 98% (inactive).

Turning to `Cc1ccc(-c2nc3ccc(Cl)cn3c2Nc2ccccc2C)s1`, the survival was 107% (inactive).

Regarding `Cc1cccc(-c2noc(-c3ccccc3OCC(=O)Nc3ccccc3[N+](=O)[O-])n2)c1`, the survival is 94% (inactive).

In the case of `COc1ccc(C(=O)N/N=C2/SCC(=O)N2C)c(OC)c1`, the survival is 69% (inactive).

As for `O=C1C2C3c4ccccc4C(c4ccccc43)C2C(=O)N1Cc1ccccn1` (stereo unspecified), the survival was 83% (inactive).

`COc1ccccc1-c1cc(C(=O)N2CCN(c3ccccc3)CC2)no1`: the survival is -15% (active).

Take `CCOc1ccc(NC(=O)Cn2c(=O)c(CNc3ccc(CC)cc3)cc3cc4c(cc32)OCO4)cc1`: the survival is 47% (active).

In the case of `O=C(NCC(c1cccnc1)N1CCc2ccccc21)c1ccccc1Br` (stereo unspecified), the survival was 56% (inactive).

Regarding `O=C(CSc1ncc2c(n1)-c1cc(Cl)ccc1N(Cc1ccccc1)S2(=O)=O)NCCc1ccccc1`, the survival is 89% (inactive).

For `COCCOC(=O)c1c(C)oc2c1cc(NS(=O)(=O)c1ccc(Cl)c(C)c1)c1ccccc12`, the survival was 44% (active).

`Cc1ccc(-n2ncc3c(NCCCN(C)C)ncnc32)cc1Cl`: the survival was 95% (inactive).

Regarding `CCN(C(=O)Cn1c(=O)n(CCCS(=O)(=O)C2CCCCC2)c(=O)c2ccccc21)c1cccc(C)c1`, the survival is 87% (inactive).

Take `CCOc1ccc(-n2cc(C(=O)Nc3ccccc3OCC)c3cc(OC)c(OC)cc3c2=O)cc1`: the survival is 61% (inactive).

Consider `O=C(c1cccc(F)c1)N1CCC(c2c[nH]c3ccccc23)(c2c[nH]c3ccccc23)CC1`, for which the survival was 86% (inactive).

As to `O=C(NCCc1ccccc1)C(=O)NCC(c1cccnc1)N1CCN(c2ccc(F)cc2)CC1` (stereo unspecified), the survival was 103% (inactive).

Consider `CC(C)Oc1ccc(CNC(=O)Cc2ccc(NC(=O)N3CCSc4ncccc43)cc2)cc1`, for which the survival is 102% (inactive).

Turning to `Cc1ccc(-n2ncc(C(=O)NCc3ccccn3)c2C2CCN(C(=O)OC(C)(C)C)CC2)cc1C`, the survival is 102% (inactive).

With `O=C(COc1ccccc1)Nc1nnc(S(=O)(=O)Nc2ccccc2)s1`, the survival was 79% (inactive).

For the compound `CSc1ncc(C(=O)NCc2cccc(C)c2)c(-c2ccccc2)n1`, the survival was 55% (inactive).

`COc1cccc(OC)c1C(=O)NCCc1sc(-c2cccc(F)c2)nc1C`: the survival was 69% (inactive).

On to `O=C(NCCCN1CCN(c2cccc(Cl)c2)CC1)c1cnn(-c2ccc(F)cc2)c1-n1cccc1`, for which the survival was 32% (active).

Turning to `Cc1cc2c(C)nc3ccc(C(=O)O)cc3c2o1`, the survival was 71% (inactive).

In the case of `CCOc1ccc(Nc2oc(/C=C/c3ccc(OC)c(OC)c3)nc2C#N)cc1`, the survival was 55% (active).

Turning to `Cc1ccc(Cl)cc1NC(=O)Cn1c(=O)n(Cc2ccccc2)c(=O)c2oc3ccccc3c21`, the survival is 81% (inactive).

`CCc1ccc(NC(=O)CCn2c(=O)c3cccn3c3ccccc32)cc1`: the survival was 48% (inactive).

As to `COc1ccccc1NC(=O)CSc1oc(-c2ccc(F)cc2)nc1S(=O)(=O)c1ccc(Br)cc1`, the survival was 49% (active).

For the compound `CCOc1ccc(C(=O)Nc2ccc3nc(SCc4ccccc4)sc3c2)cc1`, the survival is 91% (inactive).

On to `CCCN1C(C(=O)c2ccccc2)=C(OC(=O)c2ccc(C)cc2)c2ccccc2S1(=O)=O`, for which the survival was 52% (inactive).

Regarding `CCOc1ccc(Nc2c(S(=O)(=O)c3ccccc3)cnc3ccc(CC)cc23)cc1`, the survival is 34% (active).

Regarding `Cc1ccc(C)c(N2CCN(c3nc4ccc(Cl)cc4n4cnnc34)CC2)c1`, the survival was 89% (inactive).

`Cc1ccc(S(=O)(=O)NCCc2nnc3ccc(SCc4ccc(F)cc4)nn23)cc1`: the survival is 112% (inactive).

The values are drawn from PubChem BioAssay AID463173 (ICCB-Longwood Screening Facility, Harvard Medical School, 2010).
